# Laboratory results from the supplement of paper PMC3334620.
# The full ranking holds about 33,000 sequences; the median of “E-score (-0.5 to 0.5)” is about -0.032, and the highest 2% start at about 0.36. The sample holds the highest values, similar sequences and a random draw of the others, so the mix is not that of the screen.
# Target: T1, Sko1 (UniProt Q02100)
# T1 sequence: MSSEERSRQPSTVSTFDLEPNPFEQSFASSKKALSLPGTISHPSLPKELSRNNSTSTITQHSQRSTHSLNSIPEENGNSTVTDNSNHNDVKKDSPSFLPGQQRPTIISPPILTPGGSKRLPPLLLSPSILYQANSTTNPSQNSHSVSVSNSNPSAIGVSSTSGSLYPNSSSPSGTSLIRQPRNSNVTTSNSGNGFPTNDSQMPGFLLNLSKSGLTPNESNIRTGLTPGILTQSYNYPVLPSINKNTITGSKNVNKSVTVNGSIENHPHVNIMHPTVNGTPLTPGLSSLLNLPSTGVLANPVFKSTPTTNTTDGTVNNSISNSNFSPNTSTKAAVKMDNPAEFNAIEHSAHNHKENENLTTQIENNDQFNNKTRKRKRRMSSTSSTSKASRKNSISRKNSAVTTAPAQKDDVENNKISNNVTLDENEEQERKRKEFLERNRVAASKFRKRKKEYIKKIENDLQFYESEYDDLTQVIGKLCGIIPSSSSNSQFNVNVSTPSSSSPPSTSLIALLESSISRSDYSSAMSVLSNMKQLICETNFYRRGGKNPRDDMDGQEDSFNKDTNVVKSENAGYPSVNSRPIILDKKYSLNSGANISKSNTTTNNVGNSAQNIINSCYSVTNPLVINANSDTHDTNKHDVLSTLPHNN
# Experiment: PBM E-score (8-mer binding enrichment) (E-score (-0.5 to 0.5)); higher = stronger / more preferred TF binding
# Settings: protein concentration: 200 nM; construct: GST-full length
# Summary of the method: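 PURExpress in vitro transcription/translation supplied GST-tagged yeast transcription factors, either full-length or DNA-binding domain. Applied at about 100-200 nM to universal all-10-mer Agilent arrays double-stranded by primer extension, the bound protein was detected with fluorescent anti-GST. E-scores, modified Wilcoxon-Mann-Whitney statistics, were given by the Universal PBM Analysis Suite to ungapped eight-base words pooled with their reverse complements after masliner normalisation.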
row,Sequence,PBM E-score
1,CCTGTGCC,-0.224
2,AATACGCC,0.198
3,CCTAAGAG,-0.0999
4,ATACGCAA,0.447
5,CCTACGTA,0.477
6,CCGTAGGC,-0.293
7,ACAATACT,0.151
8,CGTATACA,0.372
9,TTTTAAAA,0.233
10,GGTACGCA,0.268
11,CCCCACGG,-0.22
12,TTGTGAAA,0.119
13,CAGATGAC,0.37
14,CTCGTATA,0.0394
15,ACTCACGC,0.14
16,AAGTGTAT,0.0856
17,ATGTGAGC,-0.00412
18,AGGAGATC,-0.214
19,ACGTATCA,0.438
20,ATTGACTA,-0.0436
21,GACGCAAA,0.347
22,CTGAATAC,0.15
23,AGGTTGCA,0.0863
24,CACTTCCA,0.109
25,GCATAAAC,0.166

row,Sequence,PBM E-score
1,CTTTCGTA,0.339
2,AGATTGCG,0.188
3,GCGTCACA,0.406
4,GAACTCTA,-0.0173
5,GTTACATA,0.251
6,ATGCCGTG,-0.111
7,AACTCAGG,-0.0444
8,AGGCAGTA,-0.129
9,ATCACGTG,0.411
10,ACCGTAAC,-0.135
11,ACCAAGGC,-0.197
12,AAAGTAAA,0.0553
13,CCGTGTTC,-0.0799
14,AGGTGTTG,0.0206
15,GACGTATC,0.422
16,AGTTGCCC,-0.107
17,TCATTTCA,0.181
18,ATACGTCG,0.422
19,AGCTGTGG,-0.296
20,TCACGTGA,0.336
21,ACGAGACT,0.0545
22,ACATATGT,0.29
23,CGTAATTC,0.435
24,ACATCATC,0.43
25,CAGAAGAA,0.0487

row,Sequence,PBM E-score
1,CCCGTCAA,-0.0876
2,GACTCTGA,-0.104
3,CACGCGTA,0.311
4,CGTCAGTA,0.327
5,GGTGGCAA,-0.169
6,CGACGTAG,0.368
7,AAATACGA,0.302
8,AGCACGTC,0.309
9,GTCATAAA,0.364
10,GGGGCGGA,-0.338
11,ATGTCAGG,0.0993
12,CGGGCTCC,-0.343
13,AGAGCTGG,-0.228
14,GACGTCCC,0.217
15,GCGTAACC,0.328
16,AGGTAGTG,-0.0666
17,AACGTCGG,0.182
18,CCAACGCA,0.117
19,CAACGTCC,-0.0395
20,CGTCGTTA,0.153
21,ACGTCGAC,0.385
22,ACTACGGC,-0.0407
23,GCTAGAGA,-0.0277
24,CAATTCAC,0.049
25,CCTACAGG,-0.365

row,Sequence,PBM E-score
1,GCAACCGA,-0.129
2,CAGTTCAG,-0.112
3,TCCCGTCA,0.218
4,AACCGTAA,0.0957
5,ACCCACGT,0.374
6,CGCATACG,0.378
7,CGTGCGCA,0.205
8,ATGACATA,0.437
9,GTCGTAGA,0.166
10,ACGACGCG,0.148
11,ACATCTAG,-0.0627
12,ATAGCGAG,-0.0959
13,CCAATGGA,-0.215
14,ACGTAAGT,0.465
15,CGTAATTA,0.439
16,ACCGTAAA,0.206
17,AATACGAC,0.22
18,AGAGACGA,0.0256
19,AGTATGTA,0.0841
20,ATGACGCG,0.476
21,CCACGTGC,0.341
22,AGCGCCGC,-0.199
23,GGCCTCAC,-0.0829
24,CAATAGTC,-0.085
25,CAGGGAGG,-0.23

row,Sequence,PBM E-score
1,CGTCATCA,0.489
2,ACCCCATG,-0.0741
3,AATGGCGT,0.387
4,GTCTGCAC,-0.118
5,AGAACCAG,-0.306
6,CCAGTACG,0.215
7,AATTACGC,0.44
8,AACACGAA,0.187
9,ACGACTTG,-0.058
10,AATTTAGC,0.187
11,AAGTTTGC,0.0635
12,GTCATTAA,0.393
13,GCGCGTCA,0.424
14,GTACGTAC,0.44
15,GAAGTTGC,-0.0684
16,GGTACGGA,-0.174
17,ATGATGTG,0.379
18,CGACGTGC,0.22
19,AGAAGTGG,-0.19
20,CCGTGTAC,-0.0602
21,AGCACATA,0.0436
22,CGTACTCC,0.201
23,AGTAATGC,0.0678
24,GGTCGTGA,0.0516
25,ATTGCGCC,-0.0972

row,Sequence,PBM E-score
1,CACACGTC,0.446
2,AGTCATTC,0.135
3,AGCACGAG,-0.0498
4,GCGTTGGA,-0.00317
5,GAGCGAGA,-0.0193
6,AATGATGG,0.189
7,CACTAGAA,0.023
8,CCTCATTC,-0.0556
9,AGATTTGA,0.144
10,GAGCGTAA,0.218
11,ATGTCGTG,0.239
12,ACGTGTAC,0.409
13,AAACAGCC,-0.17
14,ATCACGGA,0.126
15,ATTACGAA,0.453
16,GTCTGCCA,-0.00797
17,AACTAAGC,0.123
18,AGTATACG,0.267
19,ATGCGTAC,0.291
20,CTCCCCAC,-0.00257
21,CGGTGACG,0.449
22,ACACGTGA,0.415
23,AAGTAGGG,-0.0549
24,GCAAACCA,-0.0509
25,ATTACGAC,0.396

row,Sequence,PBM E-score
1,ATTCAAGC,0.106
2,ACGTACTG,0.412
3,AGTCACGA,0.103
4,GCGTCAAA,0.274
5,CATGACAA,-0.00914
6,AAAGTATT,0.0493
7,ACGTAAAC,0.459
8,ATTTAGTG,0.0842
9,ATACGCGC,0.188
10,ACTAGGGC,-0.211
11,GCGACGTA,0.413
12,ATCACGCG,0.254
13,ACTCGTCT,-0.0567
14,CAGCTGAC,0.0244
15,CGCAGATA,-0.00801
16,ATAATACA,0.208
17,AGAGGGTA,-0.035
18,CACGCACA,0.222
19,GCGCAACC,-0.162
20,ACATCAGT,0.179
21,AACGTCGA,0.281
22,CCCCGTAG,-0.2
